From PubChem BioAssay (NCATS)
Inconclusive results are not listed. Where a call stands in place of a potency, no number is given. Activity calls are given as the source filed them. The call rests on the fitted dose curve; in most records, active means well fitted inhibition curve with a large enough effect; inconclusive means small, poorly fitted or top-dose-only effect; inactive means flat fitted curve, though single readings scatter. Where a SMILES comes first, the peptide text is derived from it. Bridges are numbered along the chain shown (N, C = ends). [ ]: non-standard residue; d: D form. NMeY = CN[CH](Cc1ccc(O)cc1)C(=O)O

These molecules were tested against Glutathione peroxidase 1 (Homo sapiens) (UniProt P07203) (assay: Primary qHTS Assay for Inhibitors of Recombinant Selenoprotein Glutathione Peroxidase 1 (GPX1) (AID 1845191; further: nearly all actives have a fitted effect of over 65% in size)). Conditions: recombinant GPX1, GR-coupled NADPH fluorescence, 15 min; series mostly up to 48.8 µM.
Sequence of Glutathione peroxidase 1 (Homo sapiens) (P07203 whole entry, looked up): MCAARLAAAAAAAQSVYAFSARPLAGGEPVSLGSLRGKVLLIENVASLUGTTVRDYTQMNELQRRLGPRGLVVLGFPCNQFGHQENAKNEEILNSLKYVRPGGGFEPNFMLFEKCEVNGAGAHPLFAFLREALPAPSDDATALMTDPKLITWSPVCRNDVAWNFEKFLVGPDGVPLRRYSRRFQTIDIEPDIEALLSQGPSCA
From the text: Assay Provider: Elias S.J. Arner MD PhD.
Department of Medical Biochemistry and Biophysics
Karolinska Institutet, Solna, Stockholm, Sweden
Selenoprotein glutathione peroxidases (GPX), like the ubiquitously expressed GPX1 and the ferroptosis modulator GPX4, enact their antioxidant activities by reducing hydroperoxides using glutathione. […] GPX1 and GPX4 inhibitors have thus shown promise as anti-cancer agents. Existing inhibitors are often promiscuous, or modulate GPX activity only indirectly, so novel direct inhibitors identified through screening against GPX1 and GPX4 could be valuable. Here, we developed optimized glutathione reductase (GR)-coupled GPX assays for the biochemical high-throughput screen (HTS) of almost 12,000 compounds with known mechanisms of action. Initial hits were triaged using a GR counter-screen, assessed for isoform specificity using a separate GPX2 assay, and were assessed for general selenocysteine-targeting activity using a thioredoxin reductase (TXNRD1) assay. With this suite of assays, we identified novel GPX1/GPX2- and GPX4-specific inhibitors and can here present a validated pipeline for future discovery research for selenoprotein-targeting agents.
SEQUENCE No. (e.g., 1, 2, 3, etc.); […] (e.g., Cells, Incubation, Reagent, etc.); VALUE; DESCRIPTION.
1; Reagent 1; 3 uL; GPx1 enzyme or no enzyme control in 1536-well, black, solid Greiner assay plate.
2; Compound; 25 nL; Kalypsis pin tool (Wako USA) equipped with a 1536-well pin head.
3; Incubation; 30 min; room temperature.
4; Reagent 2; 1 uL; 10 nM GPX1, 1 mM GSH, 0.5 mM CHP, 0.5 mM NADPH, 100 nM GR, 0.01% BSA substrate
5; Detection; Fluorescence; ViewLux microplate reader, excitation 340 nm and emission 450 nm.
6; Incubation; 15 min; room temperature.
7; Detection; Fluorescence; ViewLux microplate reader, excitation 340 nm and emission 450 nm.
NOTES (numbers refer to Sequence numbers above)
1. 3 uL of 16.66 nM GPX1 and 0.016% BSA in assay buffer (50 mM Tris-HCl, 2 mM EDTA (pH 7.5), 150 mM NaCl) was added to columns 3-48 of 1536-well assay plates using a BioRAPTR Flying Reagent Dispenser (Let's Go Robotics (LGR), Carlsbad, CA). A no-enzyme control (0.01% BSA in TES assay buffer) was added to columns 1-2.
2. 25 nL of test compounds and DMSO controls were added to each well with a pin tool (Kalypsys).
3. The assay plates were incubated for 30 minutes at room temperature.
4. 1 uL of master mix (500 nM glutathione reductase (GR), 5 mM reduced glutathione (GSH), 2.5 mM NADPH in assay buffer) was added. 1 uL of cumene hydroperoxide (CHP) ([2.5 mM] in 50% EtOH) was then added within 5 minutes to initiate the reaction. Final concentrations were: 10 nM GPX1, 1 mM GSH, 0.5 mM CHP, 0.5 mM NADPH, 100 nM GR, 0.01% BSA.
5. Initial fluorescence readout (t=0) at 340/450 nm was measured using a ViewLux multimodal detector (PerkinElmer, Waltham, MA).
7. Endpoint fluorescence readout (t=15) at 340/450 nm was measured 15 min after room temperature incubation.
For `CC(O)CO[C@@H]1O[C@H](CO)[C@@H](O)[C@H](O)[C@H]1O` (stereo not given in full), the Potency was “inactive”.
For `CCCCc1nc2cc(/C=C/C(=O)NO)ccc2n1CCN(CC)CC`, the Potency was “inactive”.
For `O=C(Nc1c(-c2cccs2)nc2ccccn12)c1ccc(Cl)cc1`, the Potency was “inactive”.
With `Cc1cc(C(=O)Nc2cccc(C(=O)Nc3cccc(C(F)(F)F)c3)c2)on1` the Potency was “inactive”.
With `N=c1nc2n(cc1F)C1OC(CO)C(O)C1O2` (stereo not given) the Potency was “inactive”.
In the case of `COC1=CC(=O)CC(C)C12Oc1cc(OC)cc(O)c1C2=O` (stereo not given), the Potency is reported as “inactive”.
In the case of `CC1=CC(=O)CC(C)(C)C1CCC(C)O[C@@H]1O[C@H](CO[C@@H]2OC[C@@H](O)[C@H](O)[C@H]2O)[C@@H](O)[C@H](O)[C@H]1O` (stereo not given in full), the Potency is reported as “inactive”.
In the case of `CC(=O)N1CCN(Cc2ccc([C@H](C)Nc3nccc(N4C(=O)OC[C@@H]4C(C)C)n3)cc2)CC1`, the Potency is reported as “inactive”.
With `CC[C@H]1OC(=O)[C@](C)(F)C(=O)[C@H](C)[C@@H](O[C@@H]2O[C@H](C)C[C@H](N(C)C)[C@H]2O)[C@](C)(OC)C[C@@H](C)C(=O)[C@@H](C)[C@H]2N(CCCCn3cc(-c4cccc(N)c4)nn3)C(=O)O[C@]12C` the Potency was “inactive”.
`CC(C)(O)C1CCC(C)(C2CCC3(C)C4CCC5C(C)(C(=O)OC6OC(CO)C(O)C(O)C6O)C(O)CC(O)C56CC46CCC23C)O1` (stereo not given) was tested, and the Potency was “inactive”.
For `O=C1NC(=O)C(c2cn3c4c(cccc24)CCC3)C1c1c[nH]c2ccccc12` (stereo not given), the Potency was “inactive”.
In the case of `COc1cc(O)c([C@@H](CC(=O)N2CC(C)CC(C)C2)c2ccc3c(c2)OCO3)c(OC)c1` (stereo not given in full), the Potency is reported as “inactive”.
For `CN(C)C(=O)NC1CCC(CCN2CCN(c3cccc(Cl)c3Cl)CC2)CC1` (stereo not given), the Potency was “inactive”.
With `O=C(CCc1nnc2n(Cc3ccc(Cl)cc3)c(=O)c3ccccc3n12)NCCC1=CCCCC1` the Potency was “inactive”.
`C=C(C(=O)O)C1CC(O)C2(C)CCCC(=C)C2C1` (stereo not given) was tested, and the Potency was “inactive”.
`C[C@@H]1C[C@H]2O[C@@H]2/C=C\C=C\C(=O)Cc2c(Cl)c(O)cc(O)c2C(=O)O1` was tested, and the Potency was “inactive”.
`C[C@@H]1CCC2C(C)(C)[C@H](O)CC[C@]2(C)[C@@]12Cc1c(O)cc3c(c1O2)CN([C@@H](CCC(=O)O)C(=O)O)C3=O` (stereo not given in full) was tested, and the Potency was “inactive”.
`CC1(C)C=CN2C(=O)C3=CCCN3C(=O)[C@@H]2C[C@@]12Nc1ccccc1C2=O` was tested, and the Potency was “inactive”.
With `CC1OC(OC2C(C)OC(OC3C(O)C(CO)OC(O[C@H]4CC[C@@]5(C)C(CC[C@]6(C)C5CC=C5C7[C@@H](C)[C@H](C)CC[C@]7(C(=O)O)CC[C@]56C(=O)O)C4(C)C)C3O)C(O)C2O)C(O)C(O)C1O` (stereo not given in full) the Potency was “inactive”.
For `COc1ccc(CC2NCCc3c2[nH]c2ccc(C)cc32)cc1OC` (stereo not given), the Potency was “inactive”.
With `CC1OC(O[C@H]2CC[C@@]3(C)C(CC[C@]4(C)C3CC=C3C5CC(C)(C)CC[C@]5(C(=O)OC5OC(CO)C(OC6OC(COC7OCC(O)C(O)C7O)C(O)C(O)C6O)C(O)C5O)CC[C@]34C)C2(C)C)C(O)C(O)C1OC1OCC(OC2OCC(O)C(O)C2O)C(O)C1O` (stereo not given in full) the activity, negative = inhibition was -21.4% [at 9.52 µM] (inactive).
`CC1(C)CC[C@]2(C(=O)O[C@@H]3O[C@H](CO)[C@@H](O)[C@H](O)[C@H]3O)CC[C@]3(C)C(=CCC4[C@@]5(C)CC[C@H](O[C@@H]6O[C@H](C(=O)O)[C@@H](O)[C@H](O)[C@H]6O)[C@@](C)(CO)C5CC[C@]43C)C2C1` (stereo not given in full) was tested, and the Potency was “inactive”.
For `CCOC(=O)Nc1cc(-c2ccc(C)c(NS(C)(=O)=O)c2)nn2c(C)nnc12`, the Potency was “inactive”.
For `C[C@@H]1C[C@@H]([C@@H](O)C(C)(C)O)O[C@H]2C[C@@]3(C)C(=C12)C[C@H](O)[C@H]1[C@@]2(C)CCC(=O)C(C)(C)C2CC[C@@]13C` (stereo not given in full), the Potency was “inactive”.
In the case of `O=C(CO)[C@@H](O)[C@H](O[C@@H]1O[C@H](CO)[C@H](O)[C@H](O)[C@H]1O)[C@H](O)CO`, the Potency is reported as “inactive”.
In the case of `CC(=O)N[C@@H](CCCCN)C(=O)N(C)[C@@H](CC(C)C)C(=O)N[C@H](C(=O)N(C)[C@@H](Cc1ccccc1)C(=O)N[C@H](Cc1ccccc1)C(N)=O)C(C)C`, the activity, negative = inhibition is reported as 0.986% [at 4.49 µM] (inactive).
`CCC(C)C1NC(=O)C2CCCN2C(=O)C(NC(C)=O)C(C)OC(=O)C(Cc2ccc(OC)cc2)N(C)C(=O)C2CCCN2C(=O)C(C(C)C)NC1=O` (stereo not given) (Ac-TPIVP[NMeY](Me); ester 1-C; configuration not given here) was tested, and the Potency was “inactive”.
With `C=C[C@]1(C)C=C2CCC3C(C)(CCC[C@@]3(C)C(=O)O)C2CC1` (stereo not given in full) the Potency was “inactive”.
With `OC[C@H]1O[C@@H](Oc2ccccc2)[C@H](O)[C@@H](O)[C@@H]1O` the Potency was “inactive”.
In the case of `CC(=O)OC[C@@]12C(=O)C[C@@H](C)[C@]3(C[C@@H](c4ccoc4)O[C@H]3OC(C)=O)[C@H]1CCC[C@]21CO1`, the Potency is reported as “inactive”.
With `C[C@H](CCC(=O)O)[C@H]1CC[C@H]2[C@@H]3C[C@H](O)[C@@H]4C[C@H](O)CC[C@]4(C)[C@H]3CC[C@]12C` the Potency was “inactive”.
In the case of `Cn1cc(-c2ccc3nnc(Sc4ccc5nn(C)cc5c4)n3n2)cn1`, the Potency is reported as “inactive”.
With `CS(=O)(=O)N1CCC(NC(=O)c2[nH]ncc2NC(=O)c2c(Cl)cccc2Cl)CC1` the Potency was “inactive”.
`OC[C@H]1O[C@@H](OCCc2ccccc2)[C@H](O[C@@H]2OC[C@](O)(CO)[C@H]2O)[C@@H](O)[C@@H]1O` was tested, and the Potency was “inactive”.
For `C/C1=C\CC[C@H](C)CCO[C@@H]2O[C@H](CO[C@@H]3OC[C@](O)(COC1=O)[C@H]3O)[C@@H](O)[C@H](O)[C@H]2O`, the Potency was “inactive”.
With `CC(=O)c1c(O)cc(O[C@@H]2O[C@H](CO)[C@@H](O)[C@H](O)[C@H]2O)cc1O` the Potency was “inactive”.
`C/C=C1\[C@H](OC2OC(COC3OC(CO)C(O)C(O)C3O)C(O)C(O)C2O)OC=C(C(=O)OC)[C@H]1CC(=O)OCCc1ccc(O)cc1` (stereo not given in full) was tested, and the Potency was “inactive”.
`CC1(C)CCC[C@@]2(C)C1[C@H](OC(=O)/C=C/C=C/C(=O)O)C=C1COC(=O)[C@@]12O` (stereo not given in full) was tested, and the Potency was “inactive”.
In the case of `COc1cc(O)cc(C)c1C(=O)OC1C(CO)OC(OC2C(O)C(O)C(O)C(O)C2O)C(O)C1O` (stereo not given), the Potency is reported as “inactive”.
With `CCNC(=O)C1OC(n2cnc3c(N)nc(NCCc4ccc(CCC(=O)O)cc4)nc32)C(O)C1O` (stereo not given) the Potency was “inactive”.
